# Only some compounds are listed: those with a hit (about 7.3% of all), similar ones and a draw of the others.
# FLuc modulator: firefly luciferase modulation, counter-screen for miR-21 project; P08659; purified FLuc, Km substrates, luminescence inhibition; Potency, µM (highest dose often 57.5 µM), for inactives: at the highest dose activity change, negative = inhibition, hits mostly inhibitors; 6.9% of 360,000 active;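 also: plate controls were vehicle for no effect and reference inhibitor for full effect; nearly all actives have a fitted effect of over 55% in size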
# Target sequence (P08659 whole entry, looked up): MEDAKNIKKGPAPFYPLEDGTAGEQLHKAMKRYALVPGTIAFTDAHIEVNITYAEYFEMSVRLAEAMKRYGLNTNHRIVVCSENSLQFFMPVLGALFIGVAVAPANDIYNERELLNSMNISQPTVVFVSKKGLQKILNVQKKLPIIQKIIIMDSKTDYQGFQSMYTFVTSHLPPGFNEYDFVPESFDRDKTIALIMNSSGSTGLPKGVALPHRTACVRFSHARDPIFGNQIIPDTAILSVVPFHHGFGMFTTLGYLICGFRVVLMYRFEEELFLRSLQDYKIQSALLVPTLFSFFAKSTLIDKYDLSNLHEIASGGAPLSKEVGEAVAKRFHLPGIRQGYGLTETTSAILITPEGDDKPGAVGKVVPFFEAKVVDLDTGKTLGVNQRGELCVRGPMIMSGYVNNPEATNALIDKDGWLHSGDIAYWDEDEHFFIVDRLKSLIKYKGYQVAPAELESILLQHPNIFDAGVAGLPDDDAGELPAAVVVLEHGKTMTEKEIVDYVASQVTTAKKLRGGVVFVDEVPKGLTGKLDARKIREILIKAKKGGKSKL
#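 Purified P. pyralis luciferase (10nM final) with 10uM D-luciferin and 10uM ATP (Km levels) in 50mM Tris acetate pH 7.5, 10mM Mg acetate, 0.01% Tween-20, 0.05% BSA; qHTS 6-point titration, ~60 µM downward; luminescence read.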
# SMN2 splice enh: SMN2 splice variant enhancement | HEK293 SMN2-luciferase splicing reporter, luminescence, 30-36 h | 2.8% of 210,000 active | Potency, µM (titrated, usually from 46.1 µM), without a hit: at the top dose activity change, positive = activation, most hits filed as activators; also: % of control where 0% means no effect; nearly all actives have a fitted effect of over 55% in size
#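 HEK293 cells carry an SMN2 […]–luciferase reporter in which exon 7 inclusion puts luciferase in frame. Cells were plated 10-12 h before compound addition, then incubated 30-36 h at 37C. ONE-Glo luminescence was read; sodium butyrate at 4.5 mM final served as control.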
# NPC1 prom act: activates the NPC1 promoter; 2.4% of 320,000 active; Huh7 NPC1 promoter luciferase reporter, 24 h; AID 485313; Potency, µM (highest dose often 9.22 µM), for inactives: at the highest dose activation, hits mostly activators; also: % of control where 0% means no effect; nearly all actives have a fitted effect of over 60% in size
#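 Quantitative HTS used a cell-based reporter: Huh7 cells stably bearing the NPC1 promoter upstream of luciferase were treated with compounds for 24 h, and promoter activation was read as luminescence.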
# ELG1 genotox: induces genotoxicity in HEK293T cells with luciferase-tagged ELG1. HEK293T ELG1-luciferase reporter, luminescence, 16 h. Potency, µM (series often up to 46 µM), for inactives: at the top dose activity change, positive = activation, most hits filed as activators. 1.3% of 330,000 active. AID 504466; also: % of control where 0% means no effect; nearly all actives have a fitted effect of over 60% in size
#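 After overnight (16 hr) compound treatment at 37 °C, ELG1-luciferase HEK293T cells were lysed with ONE-Glo; luminescence quantified 30 min later at room temperature.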
# Rab9 promoter act: activates the Rab9 promoter | Huh7 Rab9 promoter-luciferase reporter, luminescence, 24 h | 2.8% of 320,000 active | Potency, µM (top dose mostly 9.22 µM), for inactives: at the highest dose activation, negative = inhibition, most hits filed as activators; also: % of control where 0% means no effect; nearly all actives have a fitted effect of over 60% in size
#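 Luciferase signal after 10 min detection reagent at ambient indicates Rab9 promoter upregulation; stably transfected Huh7 cells were treated 24 h with compound in DMSO at 37 °C, 5% CO2.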
# KinaseGlo FLuc: Kinase-Glo luciferase inhibition (counter-screen). Potency, µM (top dose mostly 38.3 µM), for the others: top-dose activity change, negative = inhibition, most hits filed as inhibitors. Kinase-Glo luciferase, ATP luminescence, 8 min. 0.28% of 200,000 active; also: % is scaled to controls: 0 for no effect and ±100 for the full control effect; nearly all actives have a fitted effect of over 60% in size
#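 Recombinant Kinase-Glo luciferase, 10 uM ATP (linear range), luciferin; imidazole pH 7.2 / KCl / MgCl2 / Tween / BSA buffer; 8 min RT; luminescence.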
# Starred values were filed as active, the others as inactive; ? = inconclusive; nt = no result given; [ ] = another dose, or the depositor's remark. Calls follow the shape of the dose curve; as a rule, active = well fitted curve in the direction sought with a large enough effect; inconclusive = small, poorly fitted or top-dose-only effect, or another doubt; inactive = no such curve, though single readings can be large; an effect the other way counts as inactive or inconclusive. Potency is read from the fitted curve at half-maximal effect.
SMILES,FLuc modulator,SMN2 splice enh,NPC1 prom act,ELG1 genotox,Rab9 promoter act,KinaseGlo FLuc
CCS(=O)(=O)N1Cc2ccccc2CC1C(=O)Nc1ncc(C)s1 (stereo not given),?,13µM*,26%,?,?,3%
Cc1ccc(C(=O)/C=C/c2ccco2)c(O)c1,9.5µM*,15%,-2%,?,0%,-1%
CC(C)CNS(=O)(=O)c1cc(C(=O)OCC(=O)c2ccc3c(c2)OCCO3)c(Cl)cc1Cl,12µM*,-8%,-1%,4%,-14%,2%
Fc1cccc(Cl)c1Cn1nnc(-c2ccc3c(c2)OCO3)n1,12µM*,13µM*,?,?,?,5%
Cc1nc2nc[nH]n2c(=O)c1CCOC(=O)c1ccccc1F,11µM*,nt,-4%,3%,13%,2%
O=C(c1ccc(CSc2nc3ccncc3n2Cc2ccccc2)cc1)N1CCCCCC1,17µM*,-28%,nt,nt,nt,nt
COc1ccccc1/C=C/C(=O)OCCCN(C)C,-2%,18%,2%,0%,1%,3%
O=C(COc1ccc2ccccc2c1CN1CCOCC1)N1CCc2ccccc21,0%,-14%,-8%,-10%,-12%,-2%
CC(=O)Nc1ccc(-c2cc(C(=O)O)c3ccc(C)cc3n2)cc1,17µM*,nt,18%,9%,4%,nt
CC1Cc2cc(/C=C3/SC(=S)NC3=O)ccc2O1 (stereo not given),2.7µM*,nt,?,11%,4µM*,nt
Cc1c(C(=O)/C=C/N(C)C)nnn1-c1ccc(Cl)cc1Cl,?,nt,-7%,7%,-1%,nt
Cc1c(C(=O)Nc2ccccn2)oc2ccccc12,4.3µM*,25µM*,?,?,?,-21%
CCOc1ccc(-c2nc(CSCC(=O)N3CCN(c4cccc(OC)c4)CC3)c(C)o2)cc1,24µM*,-97%,2%,-9%,-8%,4%
COc1cccc(-c2nc(N3CCCC3)c3ccccc3n2)c1O,15µM*,nt,1%,-5%,-3%,nt
CCCn1c(/C=C/c2ccco2)nc2ccccc21,12µM*,14µM*,20%,1%,19%,-11%
CC(=O)c1ccc(NC(=O)C(NC(=O)c2ccccc2)=C(C)C)cc1,-1%,-2%,1%,0%,-3%,0%
Oc1c(/C=N/c2ccccn2)sc2ccccc12,0.54µM*,nt,22%,?,?,nt
Nc1nc(-c2ccc(C(=O)O)cc2)cs1,-9%,5%,-8%,2%,-4%,-4%
CCc1ccc(CC2(O)CC(C)N(C)CC2C)cc1 (stereo not given),1%,2%,-2%,-1%,-5%,3%
O=C1CCCC/C1=N\Nc1ccc(OCc2ccccc2)cc1,-17%,5%,24%,2%,?,-2%
O=C1C(=O)N(Cc2cccnc2)C(c2ccccn2)/C1=C(/O)c1ccc(Br)cc1 (stereo not given),6%,7%,-4%,1%,4%,1%
Cc1ccc(N2CCN(C(=O)c3ccc(Nc4nc5ccccc5n5nnnc45)cc3)CC2)c(C)c1,2%,6%,nt,nt,nt,nt
Cn1c(=O)c(C(=O)Nc2cnccn2)c(O)c2ccccc21,2%,13µM*,13%,16%,?,4%
Nc1ccc2c(c1)COC2=O,17µM*,18%,10%,11%,21%,-3%
O=C(CN1C(=O)c2ccccc2S1(=O)=O)Nc1cccnc1,-14%,-42%,-3%,4%,1%,-4%
SMILES,FLuc modulator,SMN2 splice enh,NPC1 prom act,ELG1 genotox,Rab9 promoter act,KinaseGlo FLuc
COC(=O)c1ccc(NC(=S)NC(=O)C2CCC2)cc1,?,nt,2%,17%,2%,nt
CC(=O)Nc1ccc(S(=O)(=O)N2CCC(Oc3ccc(-n4cnnn4)cc3)CC2)cc1,-1%,-48%,-3%,-8%,-6%,nt
Cc1ccc2nc3c(cc2c1)c(NC(=O)c1ccccn1)nn3CC(C)C,?,9%,2%,-9%,-2%,1%
Cc1nn(C)c(C)c1NC(=O)c1ccccc1NC(=O)Nc1ccccc1,17µM*,nt,-2%,-1%,1%,nt
CCOC(=O)c1[nH]c2ccc(C)cc2c1N,5.4µM*,11µM*,2.2µM*,?,2.5µM*,-10%
CCN(CC)c1ccc(NC(=O)C(C)C)cc1,-15%,-13%,11%,11%,13%,-5%
COc1ccc2c3n([n+]([O-])c2c1)CCN=C3c1ccc(Cl)cc1,?,nt,-3%,8%,-3%,nt
Cc1ccc(C(=O)Nc2cc3c(cc2C)n(C)c(=O)c(=O)n3C)cc1,-11%,nt,nt,nt,nt,nt
Cc1onc(-c2ccccc2)c1C(=O)NC(=S)NNC(=O)c1ccncc1,0%,6%,0%,-1%,-5%,2%
Cc1ccc2cc(CN(CC3CCCO3)C(=O)c3cccs3)c(=O)[nH]c2c1 (stereo not given),2%,nt,1%,6%,0%,nt
Cc1ccc(N(C(C)C(=O)Nc2ccc3c(c2)OCO3)S(C)(=O)=O)cc1 (stereo not given),-5%,2%,4%,-10%,10%,0%
COc1ccc(/C(N)=N/OC(=O)c2ccc(Br)o2)cc1,6µM*,nt,?,?,?,nt
CCc1ccc(OCC(=O)N/N=C(\C)c2ccc(OC(F)F)cc2)cc1,?,7%,-2%,0%,-5%,-4%
COc1ccc(/C=C/C(=O)NCCc2nc3ccccc3[nH]2)cc1,?,nt,1%,-1%,10%,nt
CC(=O)Nc1ccc2c(c1)ncn2-c1ccccc1,11µM*,nt,2.8µM*,21µM*,1.4µM*,nt
O=c1c2cc(-c3ccccc3)sc2nc2n1N=C(c1ccccc1)CS2,1.9µM*,nt,2µM*,17%,1.8µM*,nt
O=C(CSc1nnc(NC(=O)C2CC2)s1)Nc1cccc(F)c1,?,nt,-1%,-3%,0%,nt
O=C(CCNS(=O)(=O)c1ccccc1)N1CCCCCC1,1%,nt,30%,?,?,nt
CCOc1ccc(NC(=O)Cc2ccccc2)cc1,21µM*,8.9µM*,3.5µM*,?,2.8µM*,?
COc1ccccc1CNC(=O)c1ccc(Cn2c(SCc3ccccc3)nc3cccnc32)cc1,4.8µM*,nt,nt,nt,nt,nt
CCN(CCCNC(=O)c1cc2cc3ccc(OC)cc3nc2s1)c1ccccc1,-2%,12%,-3%,nt,-5%,nt
O=C(c1nnc(-c2ccncc2)o1)c1ccccc1Cl,?,-12%,-2%,-1%,8%,-4%

# Screening data deposited in PubChem by National Center for Advancing Translational Sciences (NCATS).
